Results reported in PubChem BioAssay (NCATS).
Values joined by “and” are separate entries in the source; they are usually repeats but may differ in a detail not shown here. Equal entries are not always repeated. Records with an inconclusive call do not appear. Some structures have more than one record in an assay (separate samples or runs), and their calls can disagree. Active and inactive are the calls of the source. Calls come from the whole dose curve; as a rule, active = well fitted inhibition curve with a large enough effect; inconclusive = small, poorly fitted or top-dose-only effect; inactive = flat fitted curve, though single readings scatter. Where a SMILES comes first, the peptide text is derived from it. Bridges are numbered along the chain shown (N, C = ends).

Legend:
[1] = Drug repurposing screens with cells derived from glioblastoma tumor samples (AID 1345199); conditions: GBM patient neurospheres viability, ATP luminescence, 48 h; note: nearly all actives have a fitted effect of over 40% in size
Outline: (§1)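 Primary testing used CD133+ neurospheres from four GBM patients, seven concentrations, 48 h exposure and ATP-based viability; confirmation added three slower-growing patient lines.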

astro = control astrocytes; assay: as above; conditions: viability, ATP luminescence, 48 h; series mostly up to 45.9 µM
Outline: as §1

[2] = at 45.9 µM (top of the series), tumour line B
[3] = at 45.9 µM (top of the series), tumour line D
[4] = at 46 µM (top of the series), tumour line A
[5] = at 46.1 µM (top of the series), tumour line C
% is set by controls: 0 for no effect and ±100 for the full control effect; potency is the fitted concentration of half-maximal effect.

CS(=O)(=O)NC(=O)CCC/C=C\C[C@H]1C(=O)C[C@@H](O)[C@@H]1/C=C/[C@H](O)COc1ccccc1
inactive: activity, negative = cell killing [1, 2] -2.71% | activity, negative = cell killing [1, 3] -15.8% | activity, negative = cell killing [1, 4] -29.7% | activity, negative = cell killing [1, 5] 0.501% | Potency (astro)

COC[C@H](c1ccc(C(F)(F)F)cc1)N1CCN(C2(C)CCN(C(=O)c3c(C)ncnc3C)CC2)C[C@H]1C
inactive: activity, negative = cell killing [1, 2] -1.49% | activity, negative = cell killing [1, 3] -13.4% | activity, negative = cell killing [1, 5] 5.67% | Potency (astro)
active: Potency ([1]; tumour line A) 11.2 µM

O=C(CO)[C@@H](O)[C@H](O)[C@H](O)CO
inactive: activity, negative = cell killing [1, 2] -6.93% | activity, negative = cell killing [1, 3] 1.86% | activity, negative = cell killing [1, 4] -24.2% | activity, negative = cell killing [1, 5] 19% | Potency (astro)

C/C(=C(/CCO)SSCC1CCCO1)N(C=O)Cc1cnc(C)nc1N (stereo not given)
active: Potency ([1]; tumour line A) 25.1 µM
inactive: activity, negative = cell killing [1, 2] -8.31% and -21.8% | activity, negative = cell killing [1, 3] -10.4% and -21.6% | activity, negative = cell killing [1, 5] -12.1% and -0.697% | Potency (astro)

O=C1O[C@H]2[C@H](O)[C@@H]1OC(O)[C@H]2O (stereo not given in full)
inactive: activity, negative = cell killing [1, 2] -7.22% | activity, negative = cell killing [1, 3] -9.05% | activity, negative = cell killing [1, 4] -25.4% | activity, negative = cell killing [1, 5] 16.3% | Potency (astro)

CCC(=O)O
inactive: activity, negative = cell killing [1, 2] 6.59% | activity, negative = cell killing [1, 3] -5.65% | activity, negative = cell killing [1, 4] -7.77% | activity, negative = cell killing [1, 5] 7.14% | Potency (astro)

O=P(O)(O)OC(CO)CO
inactive: activity, negative = cell killing [1, 2] -13.5% | activity, negative = cell killing [1, 3] 14.6% | activity, negative = cell killing [1, 4] -6.76% | activity, negative = cell killing [1, 5] 3.76% | Potency (astro)

CCC(=O)OCC(=O)[C@@]1(OC(=O)CC)[C@H](C)C[C@H]2[C@@H]3CCC4=CC(=O)C=C[C@]4(C)[C@@]3(F)[C@@H](O)C[C@@]21C
inactive: activity, negative = cell killing [1, 2] -7.21% | activity, negative = cell killing [1, 3] -9.28% | activity, negative = cell killing [1, 5] -2.15% | Potency (astro)
active: Potency ([1]; tumour line A) 17.8 µM

O=C(Cn1cnnn1)N[C@@H]1C(=O)N2C(C(=O)O)=C(CSc3nncs3)CS[C@H]12
inactive: activity, negative = cell killing [1, 2] -3.62% and -9.64% | activity, negative = cell killing [1, 3] -5.02% and -0.39% | activity, negative = cell killing [1, 4] -29.3% | activity, negative = cell killing [1, 5] 1.48% and -8.58% | Potency (astro)

CCCC(=O)N1CCCN(c2nc(N)c3cc(OC)c(OC)cc3n2)CC1
inactive: activity, negative = cell killing [1, 2] -1.44% | activity, negative = cell killing [1, 3] -2.77% | activity, negative = cell killing [1, 5] 14.2% | Potency (astro)
active: Potency ([1]; tumour line A) 17.8 µM

O=P(O)(O)C(O)(Cc1cnc2ccccn12)P(=O)(O)O
inactive: activity, negative = cell killing [1, 2] -3.54% | activity, negative = cell killing [1, 3] 2.92% | activity, negative = cell killing [1, 4] -12.2% | activity, negative = cell killing [1, 5] 2.63% | Potency (astro)

O=C1O[C@@H]2[C@@H](O)[C@H](O)O[C@@H]2[C@H]1O
inactive: activity, negative = cell killing [1, 2] -11.2% | activity, negative = cell killing [1, 3] -1.84% | activity, negative = cell killing [1, 4] -28.6% | activity, negative = cell killing [1, 5] -14% | Potency (astro)

CCCC(CCC)C(N)=O
inactive: activity, negative = cell killing [1, 2] 1.34% | activity, negative = cell killing [1, 3] -12.3% | activity, negative = cell killing [1, 4] -16.5% | activity, negative = cell killing [1, 5] 0.0882% | Potency (astro)

C[C@@H]1C[C@H]2C3C[C@H](F)C4=CC(=O)C=CC4(C)[C@@]3(F)[C@@H](O)CC2(C)[C@@]1(O)C(=O)COC(=O)C(C)(C)C (stereo not given in full)
active: Potency ([1]; tumour line A) 12.6 µM
inactive: activity, negative = cell killing [1, 2] -6.93% | activity, negative = cell killing [1, 3] -10.7% | activity, negative = cell killing [1, 5] 2.01% | Potency (astro)

CCCCCCCCCCCCCCCCCC(=O)[O][Al]
inactive: activity, negative = cell killing [1, 2] -8.38% | activity, negative = cell killing [1, 3] -6.36% | activity, negative = cell killing [1, 4] -12.4% | activity, negative = cell killing [1, 5] -6.43% | Potency (astro)

CCN(CC)CCOC(=O)c1ccc(N)cc1Cl
inactive: activity, negative = cell killing [1, 2] -9.89% | activity, negative = cell killing [1, 3] -17.2% | activity, negative = cell killing [1, 4] -27.9% | activity, negative = cell killing [1, 5] -6% | Potency (astro)

NCCCC[C@H](NC(=O)[C@@H]1CCCN1C(=O)[C@@H]1CSSC[C@H](NC(=O)CNC(=O)CNC(=O)CN)C(=O)N[C@@H](Cc2ccc(O)cc2)C(=O)N[C@@H](Cc2ccccc2)C(=O)N[C@@H](CCC(N)=O)C(=O)N[C@@H](CC(N)=O)C(=O)N1)C(=O)NCC(N)=O (H-GGGCYFQNCPKG-NH2; disulfide 4-9)
inactive: activity, negative = cell killing [1, 2] -8.67% | activity, negative = cell killing [1, 3] 3.33% | activity, negative = cell killing [1, 4] -28% | activity, negative = cell killing [1, 5] 22.1% | Potency (astro)
